About 83,000 compounds went through this panel and 20% of them were active in at least one assay; those are over-represented in the sample as a whole.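 Note: values are percent growth. 100 is the growth of untreated cells, values between 100 and 0 indicate rising inhibition; between -100 and 0 indicates cell death.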 The source made the active and inactive calls. Rule for the calls: active = growth percent below 10; inactive = the rest.
Test system: HL-60(TB) leukemia
Assay: NCI-60 one-dose screen, 48 h (100 = growth as untreated, 0 = no growth, -100 = all killed)
Conditions: 10 µM unless noted

Structure (SMILES) | growth
Fc1ccc2c(c1)c(-c1nc(-c3c[nH]c4ncccc34)cs1)cn2CCCN1CCCCC1 | 24.2% (inactive)
Cn1cnc([N+](=O)[O-])c1Sc1nc(N)nc2nc[nH]c12 | 59.9% (inactive)
COc1cc(C(=O)NC(=S)NCc2ccncc2)cc(OC)c1OC | 89.7% (inactive)
